# LEDGF integ inh: blockers of LEDGF/p75-dependent integrase strand transfer – biochemical, TR-FRET, high throughput, primary screen; HIV-1 integrase (with human LEDGF/p75); TR-FRET IN-LEDGF/p75 DNA integration, Eu/Cy5; inhibition, % at 3.7 µM; actives 0.64% (n = 370,000); AID 743269, 2014;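 active means inhibition above the screen-wide mean plus 3 SD, cut at about 13% in these data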;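 further: signal is the Cy5 over europium emission ratio at 671 and 618 nm; 0% = plate median of compound wells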
# UHRF1 binding: UHRF1 methylated DNA binding inhibitors, primary screen, counter-screen for MBD2 inhibitor project, biochemical, TR-FRET, human UHRF1, single concentration; E3 ubiquitin-protein ligase UHRF1 (Homo sapiens), Q96T88; UHRF1 binding to methylated oligo; inhibition, % at 4.4 µM; actives 0.75% (n = 370,000); in the data active means inhibition above about 21%;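 further: UHRF1 SRA domain binding a hemimethylated CpG hairpin DNA probe; 0% = median of test compound wells and 100% = reference inhibitor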
# MBD2 DNA inh: inhibitors of MBD2 binding to methylated DNA, primary screen, biochemical, TR-FRET, DNA-binding domain, human | Methyl-CpG-binding domain protein 2 (Homo sapiens), Q9UBB5 | MBD2 binding to methylated oligonucleotide | inhibition, % at 4.4 µM | actives 0.31% (n = 370,000); in the data active means inhibition above about 13%
# TCR-CD3 inh: inhibitors of human TCR-CD3 interaction, primary screen, biochemical, fluorescence, TAMRA-labeled TCR probe | inhibition, % at 9.4 µM | T-cell receptor (TCR) | actives 0.37% (n = 360,000); in the data active means inhibition above about 19%;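 further: recombinant mutant TCR 2C K166C tagged with TAMRA read by polarization; 0% = receptor in buffer alone and 100% = receptor with positive control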
# Rin1 Abl inh: inhibitors of Rin1-Abl protein binding, primary screen, biochemical, TR-FRET; inhibition, % at 7.35 µM; Tyrosine-protein kinase ABL1 (Homo sapiens) + Ras and Rab interactor 1 (Homo sapiens), …; actives 0.4% (n = 360,000); AID 588664, 2011; in the data active means inhibition above about 5%, passing the limit was not always enough
# The depositor's hits bear a star; . = not tested or not shown. Rows were chosen to be rich in hits. Some 2% of all compounds tested hit in one or more screens of this group.
SMILES,LEDGF integ inh,UHRF1 binding,MBD2 DNA inh,TCR-CD3 inh,Rin1 Abl inh
CSc1ccccc1NC(=O)NCCCl,-1.1,22.1*,1.7,-1.1,0.8
CCN(CCn1cccn1)C(=O)c1cc(COc2ccccc2SC)on1,-1.6,35.0*,2.2,-5.6,-2.3
COc1ccc(S(=O)(=O)NC2CCN(C#N)CC2)cc1,1.6,1.3,1.0,.,.
O=C(NCc1ccncc1)C1Cc2c(-c3ccc4c(c3)OCO4)ccnc2O1 (stereo not drawn),1.5,2.9,2.7,5.2,-1.2
CC(=O)c1ccc(NC(=O)[C@@]2(CC(=O)O)CC(/C=C/c3ccccc3)=NO2)cc1,-1.9,53.5*,-1.8,-5.5,0.7
Cc1ccc2cc(NC(=O)c3ccccc3)ccc2n1,-1.7,0.9,-1.4,4.2,-1.4
CN1C(=O)C(=C2CCCCCC2)SC1=S,3.6,-0.3,6.7,-7.5,-5.1
O=[N+]([O-])c1cc2c(cc1C=Nc1ccccc1)OCO2,.,.,.,.,0.3
C[C@@H]1CN([C@@H](C)CO)C(=O)CCCn2nncc2CO[C@H]1CN(C)C(=O)Nc1cccc2ccccc12,2.7,24.2*,7.9,-6.9,0.2
Cc1nc(NS(=O)(=O)c2ccccc2C)c2c3c(sc2n1)CCC3,-0.4,-3.0,-3.2,4.0,.
CC(=O)C1=C(C)N(Cc2ccc(Br)cc2)C(=S)NC1c1ccc(F)cc1 (stereo not drawn),2.2,5.6,0.8,-2.7,.
CCc1ccc(O)c(N=Cc2ccccc2O)c1,3.2,31.7*,-4.0,4.4,3.5
Cc1ccc(S(=O)(=O)N2C[C@H]3C(=O)C[C@@H](c4ccccc4F)N(S(=O)(=O)c4ccc(C)cc4)[C@H]3C[C@H]2c2ccccc2)cc1,2.0,0.5,-0.7,-5.5,4.8
COCCN(C(=O)CSc1ncn[nH]1)c1c(N)n(Cc2ccccc2)c(=O)[nH]c1=O,4.9,26.9*,4.3,2.6,2.8
Cc1ccc(Cc2c(-c3ccccc3)nc3ccc(Br)cn23)cc1,0.6,21.6*,6.8,2.1,-15.4
COC(=O)c1sc(S(=O)(=O)N2CCCCC2C)c(C(=O)OC)c1C (stereo not drawn),-1.6,2.0,6.6,-12.0,-0.1
CC(C)C(OC(=O)c1ccco1)C(=O)NCc1ccco1 (stereo not drawn),-2.7,33.4*,3.3,-4.8,-2.1
COc1cccc(N2CC(C)Cn3c2nc2c3c(=O)[nH]c(=O)n2C)c1 (stereo not drawn),-4.3,1.0,3.8,-3.3,-2.0
CN(C)S(=O)(=O)c1cccc(C(=O)Nc2ccccc2[N+](=O)[O-])c1,-2.0,3.2,6.2,-9.3,1.9
CCCCn1c(NC(C)CC)nc2c1c(=O)[nH]c(=O)n2C (stereo not drawn),-1.5,98.5*,-1.8,2.3,-5.0
CC(=O)NC1=NN(C(C)=O)C(C)(c2ccc(C)o2)S1 (stereo not drawn),-2.1,-0.2,0.3,-7.9,-0.2
Cc1noc(C)c1S(=O)(=O)NCc1ccc(CN(C)C)cc1,0.0,33.5*,2.9,-3.4,-1.6
Cc1ccc(S(=O)(=O)NCc2ccccn2)cc1C,0.0,23.0*,3.0,6.5,-4.6
CCOC(=O)c1c(C)oc2c1c(C=NCc1ccccn1)c(O)c1ccccc12,16.5*,7.4,-6.3,1.5,-1.3
CCn1c(SCC(N)=O)nc2ccccc2c1=O,-1.6,25.0*,4.4,-0.2,-0.1
SMILES,LEDGF integ inh,UHRF1 binding,MBD2 DNA inh,TCR-CD3 inh,Rin1 Abl inh
CN(C)S(=O)(=O)c1ccc(C(=O)Nc2ccn(C)n2)cc1,0.8,0.6,-2.2,4.1,1.8
CC(C)(C)SCCNS(=O)(=O)c1ccc(F)cc1,-1.5,24.1*,0.8,2.1,3.0
COc1ccccc1NS(=O)(=O)c1cccc(C(=O)N/N=C/c2c(CO)cnc(C)c2O)c1,-8.9,-3.6,-1.9,36.0*,-2.4
CNC(=S)Nc1cc(OC)c(NC(=O)c2ccco2)cc1OC,-2.1,42.8*,-5.3,7.5,-0.9
Cc1nc2ccccc2n1CCc1nc2c3ccccc3nc(=S)n2[nH]1,-2.9,21.5*,-1.0,1.3,-2.0
CC1CN(C(=O)c2cccc(Oc3ccccc3)c2)CC(C)O1 (stereo not drawn),-1.5,-2.2,2.9,0.3,0.1
Cc1ccc(C(=O)NCCn2cc(SCC(=O)Nc3cc(C)on3)c3ccccc32)cc1,3.8,-0.1,2.5,3.6,1.7
COc1ccc(S[C@]2(C(=O)N(C)C)CC(=O)N(C(=O)c3ccccc3)[C@@H]2c2ccc(OC)cc2)cc1,-3.5,-0.4,0.9,.,.
COC1=C/C(=C/c2c(N)n3nc(CC(=O)N4CCCC4)sc3nc2=O)C=CC1=O,5.3,7.2,-1.2,-5.9,2.4
CCCCOc1ccc(C(=O)NC2CCCCN(Cc3cccc(C(F)(F)F)c3)C2=O)cc1 (stereo not drawn),1.3,3.8,2.4,.,.
COC(=O)c1ccc(Cn2cnc3c(cnn3-c3ccc(Cl)cc3)c2=O)o1,-2.8,32.0*,-4.3,0.4,2.2
Cn1c(N)c(C(=O)CSc2nnc(NC3CCCCC3)s2)c(=O)n(C)c1=O,1.5,1.8,-1.3,5.3,-0.1
COc1ccc(NC(=O)NNC(=O)c2cc(C3CC3)nc3ccccc23)c(OC)c1,2.1,3.1,5.3,-1.7,-2.0
